For 15 compounds, mitochondrial superoxide results are on record in the supplement of paper PMC7393113.

Where “and” joins values, the source holds several entries; their conditions need not be identical. Equal values may be shown once. Where a name gives a salt, the structure may show the parent alone. ± gives the standard deviation of the averaged measurements.

The assay concerns iBMDM (immortalised mouse bone-marrow-derived macrophages), LPS-stimulated. Briefly: mitochondrial superoxide (MitoSOX fluorescence) fold increase over unstimulated control; higher = more LPS-induced mitochondrial ROS (less inhibition). Conditions: inhibitor concentration: 500 nM; LPS: 100 ng/ml; time after LPS: 1 h. In a few lines: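 Mitochondrial superoxide was expressed as fold induction over untreated macrophages. Immortalised mouse bone-marrow-derived macrophages were pretreated with kinase inhibitors (500 nM) for 30 min, loaded with 1 μM MitoSox for 10 min and stimulated with LPS (100 ng/ml). MitoSox fluorescence (excitation 510 nm, emission 580 nm) was read hourly over 4 h, and the three replicates were averaged.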
Turning to `Cc1ccc(-c2nn(C(C)(C)C)c3ncnc(N)c23)cc1`, the mitochondrial superoxide came to 1.18 ± 0.043. Turning to `COc1cc2ncnc(Nc3ccc(F)c(Cl)c3)c2cc1NC(=O)/C=C/CN1CCCCC1`, the mitochondrial superoxide worked out at 1.22 ± 0.031. In the case of `Cn1cc(-c2cnn3c(N)c(Br)c([C@@H]4CCCNC4)nc23)cn1` it was 1.12 ± 0.091. The value for `Clc1ccc(C2(c3ccc(-c4cn[nH]c4)cc3)CCNCC2)cc1` was 1.16 ± 0.065; that for `O=C1c2ccccc2-c2n[nH]c3cccc1c23` was 1.12 ± 0.027.

Compound `CCc1cccc(CC)c1NC(=O)N1Cc2[nH]nc(NC(=O)c3ccc(N4CCN(C)CC4)cc3)c2C1` had a mitochondrial superoxide of 1.09 ± 0.027. `C[C@H](Nc1ncnc2nc[nH]c12)c1cc2cccc(Cl)c2c(=O)n1-c1ccccc1` registered a mitochondrial superoxide of 1.09 ± 0.045. As to `CS(=O)(=O)N1CCN(Cc2cc3nc(-c4cccc5[nH]ncc45)nc(N4CCOCC4)c3s2)CC1`, the mitochondrial superoxide was determined as 1.28 ± 0.025. The compound `Cc1ccc(NC(=O)c2ccc(CN3CCN(C)CC3)cc2)cc1Nc1nccc(-c2cccnc2)n1` [Imatinib Mesylate (STI571)] yielded a mitochondrial superoxide of 1.626 ± 0.013. On to `C[C@@H]1CCN(C(=O)CC#N)C[C@@H]1N(C)c1ncnc2[nH]ccc12`, for which the mitochondrial superoxide was 1.12 and 1.28.

Take `Cn1cnc(=N)c2[nH]cnc21` [3-Methyladenine]: the mitochondrial superoxide is 1.25 ± 0.078. The value for `O=c1cc(-c2cccc3c2Sc2ccccc2S3)oc(N2CCOCC2)c1` was 1.39 ± 0.034; that for `COc1ccc2cc(-c3nc(-c4ccc([S+](C)[O-])cc4)[nH]c3-c3ccncc3)ccc2c1` (stereo not given) [Tie2 kinase inhibitor] was 0.981 ± 0.069. The value for `COc1cc2/c(=N/c3ccc(Br)cc3F)nc[nH]c2cc1OCC1CCN(C)CC1` [Vandetanib (ZD6474)] was 1.57 ± 0.036; that for `C[C@@H](N)[C@H]1CC[C@H](C(=O)Nc2ccncc2)CC1` was 1.56 ± 0.061.
